# Results taken from PubChem BioAssay (NCATS).
# Records with an inconclusive call do not appear. Activity calls are given as the source filed them. Unless noted, the call rests on the fitted dose curve; in most records, active means well fitted curve in the direction sought with a large enough effect; inconclusive means small, poorly fitted or top-dose-only effect, or another doubt; inactive means no such curve, though single readings can be large; an effect the other way counts as inactive or inconclusive.
# What was measured:
# [1] = biological target: Lysosomal acid glucosylceramidase (Homo sapiens) (UniProt P04062); assay: Glucocerebrosidase-p2 (AID 348; in the data active means potency below about 10 µM; further: potency means the concentration at half of the fitted maximal effect); conditions: purified GBA, blue fluorogenic substrate, 40 min
# Sequence of Lysosomal acid glucosylceramidase (Homo sapiens) (P04062 whole entry, looked up): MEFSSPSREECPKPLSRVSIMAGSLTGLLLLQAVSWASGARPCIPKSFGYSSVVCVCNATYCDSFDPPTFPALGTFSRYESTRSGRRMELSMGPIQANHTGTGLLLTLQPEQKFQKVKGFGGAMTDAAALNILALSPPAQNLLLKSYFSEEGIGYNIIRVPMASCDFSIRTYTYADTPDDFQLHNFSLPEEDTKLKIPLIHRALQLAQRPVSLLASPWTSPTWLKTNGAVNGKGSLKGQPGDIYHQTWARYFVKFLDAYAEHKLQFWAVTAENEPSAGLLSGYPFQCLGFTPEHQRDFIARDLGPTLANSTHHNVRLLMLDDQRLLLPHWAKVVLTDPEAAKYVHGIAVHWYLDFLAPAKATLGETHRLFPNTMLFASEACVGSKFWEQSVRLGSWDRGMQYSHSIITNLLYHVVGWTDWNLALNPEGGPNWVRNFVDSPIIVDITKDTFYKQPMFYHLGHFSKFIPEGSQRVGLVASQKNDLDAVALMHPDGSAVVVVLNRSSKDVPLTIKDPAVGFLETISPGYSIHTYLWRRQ
# How it was run: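 Compounds titrated from 0.6 nM upwards against 0.2 nM enzyme in pH 5.9 citric acid/KH2PO4, taurocholate, tween-20; blue fluorogenic substrate 80 uM, 40 min room temperature, stopped and read Ex 365/Em 440 for AC50.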
# [2] = AP1 Signaling Pathway (AID 357; active means well fitted curve in either direction with a large enough effect, not every such curve was filed as active; further: on the % scale 0 is the no-effect control and ±100 the full control effect); conditions: ME-180 AP-1-bla reporter, EGF-induced, beta-lactamase ratio, 5 h; at 7.69 µM (top of the series) unless noted
# How it was run: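 Modulation of EGF-driven AP-1 transcription was assessed with a beta-lactamase reporter in ME-180 cells. Compound and EC50 EGF were co-incubated 5 hours at 37 °C before 2.5-hour CCF4 loading at room temperature and dual-emission reading.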
# [3] = biological target: Cytochrome P450 1A2 (Homo sapiens) (UniProt P05177); assay: p450-cyp1a2 (AID 410; calls by dose curve; further: potency means the concentration at half of the fitted maximal effect); conditions: recombinant CYP1A2, luciferin-ME demethylation, luminescence; series mostly up to 57 µM
# Sequence of Cytochrome P450 1A2 (Homo sapiens) (P05177 whole entry, looked up): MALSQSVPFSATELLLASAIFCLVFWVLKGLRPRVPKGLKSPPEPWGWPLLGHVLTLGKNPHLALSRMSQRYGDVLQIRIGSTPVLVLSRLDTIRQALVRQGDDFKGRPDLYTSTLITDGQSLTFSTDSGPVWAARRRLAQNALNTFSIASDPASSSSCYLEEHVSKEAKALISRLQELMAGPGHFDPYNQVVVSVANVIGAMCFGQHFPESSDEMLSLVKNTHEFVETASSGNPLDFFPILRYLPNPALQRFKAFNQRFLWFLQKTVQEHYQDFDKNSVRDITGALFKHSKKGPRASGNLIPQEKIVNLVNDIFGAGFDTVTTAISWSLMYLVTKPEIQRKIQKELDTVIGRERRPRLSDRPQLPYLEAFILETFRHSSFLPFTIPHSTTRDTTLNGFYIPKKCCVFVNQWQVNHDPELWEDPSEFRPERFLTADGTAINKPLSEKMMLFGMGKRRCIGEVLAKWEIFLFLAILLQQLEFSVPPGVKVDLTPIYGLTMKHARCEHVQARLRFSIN
# How it was run: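 20nM CYP1A2 with 100uM Luciferin-ME (at Km) in 100mM KPO4; compound preincubated 10 min, NADPH regeneration added, 60 min at room temperature. Luciferin quantified by luminescence after detection reagent; normalized to 57 uM furafylline.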
# [4] = NFAT Signaling Pathway (AID 444; active means well fitted curve in either direction with a large enough effect, not every such curve was filed as active;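 further: carbachol stimulus at about its EC50 of 1 µM final; on the % scale 0 is the no-effect control and ±100 the full control effect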); conditions: Jurkat NFAT-bla M1, carbachol, beta-lactamase ratio, 5 h; at 7.69 µM (top of the series) unless noted
# How it was run: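 Jurkat cells carrying an NFAT-driven β-lactamase reporter and co-transfected muscarinic M1 receptor were treated with compound plus carbachol (1 uM final, an EC50 level) for 5 h at 37 °C. CCF4 loading followed for 1 h at RT; 460/530 nm ratio gave %activity.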
# [5] = Stat Signaling Pathway (AID 446; active means well fitted curve in either direction with a large enough effect, not every such curve was filed as active;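 further: ME-180 cervical cancer cells given 40 pM IL-6 alongside compound; SIE-controlled beta-lactamase reporter measured as 460/530 nm FRET emission ratio; on the % scale 0 is the no-effect control and ±100 the full control effect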); conditions: ME-180 SIE beta-lactamase reporter, IL-6 stimulated, 5 h; at 7.69 µM (top of the series) unless noted
# How it was run: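 Reporter line: ME-180 cervical carcinoma, SIE-beta-lactamase. Treatment: compound with 40 pM IL-6, 5 hrs, 37 C, in low-serum OPTI-MEM with 10 mM HEPES pH 7.3. Detection: 460/530 nm fluorescence.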
# [6] = biological target: Glucocorticoid receptor (Homo sapiens) (UniProt P04150); assay: GR-GFP Redistribution (AID 450;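 active means compounds whose dose series gives a full or clear partial fitted curve of increased nuclear translocation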; further: potency means the concentration at half of the fitted maximal effect); conditions: U2OS GR-GFP nuclear translocation, laser cytometry, 2 h
# Sequence of Glucocorticoid receptor (Homo sapiens) (P04150 whole entry, looked up, the tested form may be a part): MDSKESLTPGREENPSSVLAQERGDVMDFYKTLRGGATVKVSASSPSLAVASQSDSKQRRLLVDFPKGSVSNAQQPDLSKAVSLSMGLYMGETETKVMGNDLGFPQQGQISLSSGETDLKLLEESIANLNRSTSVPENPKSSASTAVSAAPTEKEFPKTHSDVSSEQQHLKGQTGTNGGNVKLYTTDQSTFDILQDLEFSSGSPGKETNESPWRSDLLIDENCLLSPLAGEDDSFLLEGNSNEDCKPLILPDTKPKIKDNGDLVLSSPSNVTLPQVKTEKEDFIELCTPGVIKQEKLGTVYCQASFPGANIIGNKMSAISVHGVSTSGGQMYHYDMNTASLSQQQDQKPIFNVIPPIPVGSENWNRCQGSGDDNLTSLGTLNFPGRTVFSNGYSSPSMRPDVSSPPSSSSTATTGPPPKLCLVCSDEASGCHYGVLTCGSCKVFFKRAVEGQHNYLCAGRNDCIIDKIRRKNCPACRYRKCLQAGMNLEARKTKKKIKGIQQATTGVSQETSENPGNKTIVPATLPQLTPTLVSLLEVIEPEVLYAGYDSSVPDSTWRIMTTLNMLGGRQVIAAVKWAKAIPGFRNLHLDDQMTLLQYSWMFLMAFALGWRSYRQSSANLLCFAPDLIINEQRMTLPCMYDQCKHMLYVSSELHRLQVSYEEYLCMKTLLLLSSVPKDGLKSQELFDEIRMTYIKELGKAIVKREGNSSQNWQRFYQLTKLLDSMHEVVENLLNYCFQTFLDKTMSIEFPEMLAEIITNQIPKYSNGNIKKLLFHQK
# [7] = biological target: Glucocorticoid receptor (Homo sapiens) (UniProt P04150); assay: GR-EFC Redistribution (AID 451; calls by dose curve; further: potency means the concentration at half of the fitted maximal effect); conditions: CHO-K1 GR-EFC translocation, beta-gal luminescence, 2 h
# How it was run: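 CHO-K1 cells stably expressing nuclear-localized β-gal enzyme acceptor and GR fused C-terminally to the enzyme donor fragment; ligand-driven nuclear translocation restores β-gal by complementation. Compounds titrated up to 46 uM final, 2 h at 37 °C; luminescence read.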
# [8] = biological target: Mitogen-activated protein kinase 10 (Mus musculus) (UniProt Q61831); assay: JNK3 AlphaScreen Assay (AID 530; active means well fitted curve in either direction with a large enough effect, not every such curve was filed as active;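 further: kinase came from lysate of stimulated human HepG2 cells; signal reports phosphorylation of biotinylated GST-cJun 1-79 at Ser73 with 10 µM ATP; on the % scale 0 is the no-effect control and ±100 the full control effect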); conditions: JNK3 lysate, c-Jun phosphorylation; series mostly up to 57.1 µM
# How it was run: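 Inhibitors reduce antibody binding to phosphorylated biotin-cJun, lowering AlphaScreen luminescence. Lysates from HepG2 cells pre-activated by IL-1beta plus TNF-alpha supplied JNK3; compounds were titrated.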
# [9] = biological target: 3',5'-cyclic-AMP phosphodiesterase 4B (Homo sapiens) (UniProt Q07343); assay: qHTS Assay for Inhibitors of PDE-IV (AID 607; active means well fitted activation curve with a large enough effect in the main read-out, with a control signal flat, not every such curve was filed as active; further: % of control where 0% means no effect); conditions: HEK293 ACTOne CNG channel cells, membrane potential fluorescence; series mostly up to 22.9 µM
# Sequence of 3',5'-cyclic-AMP phosphodiesterase 4B (Homo sapiens) (Q07343 whole entry, looked up): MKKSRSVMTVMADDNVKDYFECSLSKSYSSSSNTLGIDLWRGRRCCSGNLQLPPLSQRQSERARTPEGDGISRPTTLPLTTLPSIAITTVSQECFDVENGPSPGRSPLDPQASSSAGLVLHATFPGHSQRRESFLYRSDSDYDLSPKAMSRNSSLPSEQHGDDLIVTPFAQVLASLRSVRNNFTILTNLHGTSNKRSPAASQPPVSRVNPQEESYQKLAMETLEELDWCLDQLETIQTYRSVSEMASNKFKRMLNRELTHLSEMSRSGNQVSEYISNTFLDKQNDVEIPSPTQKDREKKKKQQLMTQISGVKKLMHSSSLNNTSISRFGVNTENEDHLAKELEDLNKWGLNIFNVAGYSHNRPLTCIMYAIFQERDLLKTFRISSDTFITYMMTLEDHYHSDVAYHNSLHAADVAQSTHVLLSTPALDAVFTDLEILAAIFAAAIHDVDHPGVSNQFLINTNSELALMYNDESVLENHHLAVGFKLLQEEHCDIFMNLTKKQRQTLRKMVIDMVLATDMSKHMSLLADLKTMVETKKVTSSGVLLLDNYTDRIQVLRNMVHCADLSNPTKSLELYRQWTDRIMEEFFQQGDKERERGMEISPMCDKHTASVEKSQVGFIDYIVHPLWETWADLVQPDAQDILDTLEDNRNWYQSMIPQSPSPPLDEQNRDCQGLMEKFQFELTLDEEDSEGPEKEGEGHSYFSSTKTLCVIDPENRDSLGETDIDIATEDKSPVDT
# How it was run: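 Cell-based read-out of cAMP via a modified cyclic nucleotide-gated channel and membrane potential dye (535/590 nm) in HEK293 cells expressing PDE4 endogenously. Compounds tested up to 22.9 uM final; 100 uM RO 20-1724 reference.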
# [10] = biological target: Cytochrome P450 3A4 (Homo sapiens) (UniProt P08684); assay: qHTS Assay for Inhibitors and Substrates of Cytochrome P450 3A4 (AID 884); conditions: recombinant CYP3A4, Luciferin-PPXE luminescence; series mostly up to 57.1 µM; further: potency means the concentration at half of the fitted maximal effect; nearly all actives have a fitted effect of over 50% in size
# Sequence of Cytochrome P450 3A4 (Homo sapiens) (P08684 whole entry, looked up): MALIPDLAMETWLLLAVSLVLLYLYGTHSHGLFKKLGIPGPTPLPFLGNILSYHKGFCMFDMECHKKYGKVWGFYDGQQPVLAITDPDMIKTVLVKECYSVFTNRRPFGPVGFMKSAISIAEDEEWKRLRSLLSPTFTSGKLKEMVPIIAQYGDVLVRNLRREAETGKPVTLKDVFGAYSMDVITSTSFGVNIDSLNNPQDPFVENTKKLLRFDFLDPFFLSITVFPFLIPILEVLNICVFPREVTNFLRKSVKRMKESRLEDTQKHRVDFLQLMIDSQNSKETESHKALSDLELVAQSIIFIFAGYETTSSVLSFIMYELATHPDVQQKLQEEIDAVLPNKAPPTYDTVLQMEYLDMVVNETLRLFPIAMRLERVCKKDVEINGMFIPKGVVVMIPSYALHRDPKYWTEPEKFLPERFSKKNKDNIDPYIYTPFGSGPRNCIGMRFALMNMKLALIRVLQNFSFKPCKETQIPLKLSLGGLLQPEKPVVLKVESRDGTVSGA
# How it was run: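 20 nM human CYP3A4 with 25 uM Luciferin-PPXE (at KM) in 200 mM KPO4, preincubated 10 min with compound; NADPH regeneration started a 60 min RT reaction. Luciferin detected by luminescence, normalized to 57 uM ketoconazole as full inhibition.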
# [11] = biological target: Cytochrome P450 3A4 (Homo sapiens) (UniProt P08684); assay: qHTS Assay for Activators of Cytochrome P450 3A4 (AID 885); conditions: recombinant CYP3A4, Luciferin-PPXE luminescence, 60 min; series mostly up to 57.1 µM; further: nearly all actives have a fitted effect of over 65% in size
# How it was run: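 Signal was normalized against complete inhibition by 57 uM ketoconazole. The reaction used 20nM CYP3A4 with 25uM Luciferin-PPXE, 10-min compound preincubation and a 60-min NADPH-supported step at RT.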
# [12] = Confirmation and Secondary Assay for Modulators of Hemoglobin Beta Chain Splicing at IVS2 654 locus (AID 910); conditions: HeLa EGFP-654 splicing reporter, GFP fluorescence, 48 h; series mostly up to 38.3 µM;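 further: per-well total GFP intensity by laser scanning cytometry after 2-day treatment; % of control where 0% means no effect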
# How it was run: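 HeLa cells stably carrying EGFP interrupted by mutant beta-globin IVS2-654 intron (CMV-driven) were treated with compound for 2 days at 37C; corrected splicing was scored as total peak GFP intensity per well (488 nm excitation, 500-520 nm emission).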
# [13] = Confirmation and Secondary Assay for Modulators of Hemoglobin Beta Chain Splicing at IVS2 705 locus (AID 930); conditions: HeLa EGFP-705 splicing reporter, GFP fluorescence, 48 h; series mostly up to 38.3 µM;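 further: HeLa cells stably expressing the EGFP-705 splicing reporter; GFP fluorescence per well restored by corrected splicing of the IVS2-705 intron in EGFP; % of control where 0% means no effect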
# How it was run: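 Fluorescence gain (488 nm laser, 500-520 nm PMT) reflects restored correct splicing of a mutant IVS2-705 intron inside EGFP in stably transfected HeLa cells after 2-day compound treatment.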
# [14] = qHTS Assay for Lipid Storage Modulators (AID 1519; calls by dose curve); conditions: Drosophila S3 cells, BODIPY lipid droplet/cell ratio, laser cytometry, cells loaded with oleic acid; for activity change, negative = inhibition: at 57.5 µM (top of the series)
# How it was run: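 Cells seeded at 5,000 per well were treated with compounds over a concentration series and loaded with oleic acid (400 uM, as added). Lipid droplet fluorescence (488 nm excitation, 500-530 nm channel) was read by laser-scanning cytometry and normalized to 20 uM Triacsin C.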
# [15] = biological target: Ubiquitin carboxyl-terminal hydrolase 1 (Homo sapiens) (UniProt O94782); assay: Inhibitors of USP1/UAF1: Pilot qHTS (AID 504865); conditions: purified USP1/UAF1, Ub-rhodamine cleavage fluorescence; series mostly up to 54.9 µM;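 further: rhodamine fluorescence freed from ubiquitin-rhodamine substrate followed over time; top concentration of the series differs between compounds; on the % scale 0 is the no-effect control and ±100 the full control effect; nearly all actives have a fitted effect of over 35% in size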
# Sequence of Ubiquitin carboxyl-terminal hydrolase 1 (Homo sapiens) (O94782 whole entry, looked up): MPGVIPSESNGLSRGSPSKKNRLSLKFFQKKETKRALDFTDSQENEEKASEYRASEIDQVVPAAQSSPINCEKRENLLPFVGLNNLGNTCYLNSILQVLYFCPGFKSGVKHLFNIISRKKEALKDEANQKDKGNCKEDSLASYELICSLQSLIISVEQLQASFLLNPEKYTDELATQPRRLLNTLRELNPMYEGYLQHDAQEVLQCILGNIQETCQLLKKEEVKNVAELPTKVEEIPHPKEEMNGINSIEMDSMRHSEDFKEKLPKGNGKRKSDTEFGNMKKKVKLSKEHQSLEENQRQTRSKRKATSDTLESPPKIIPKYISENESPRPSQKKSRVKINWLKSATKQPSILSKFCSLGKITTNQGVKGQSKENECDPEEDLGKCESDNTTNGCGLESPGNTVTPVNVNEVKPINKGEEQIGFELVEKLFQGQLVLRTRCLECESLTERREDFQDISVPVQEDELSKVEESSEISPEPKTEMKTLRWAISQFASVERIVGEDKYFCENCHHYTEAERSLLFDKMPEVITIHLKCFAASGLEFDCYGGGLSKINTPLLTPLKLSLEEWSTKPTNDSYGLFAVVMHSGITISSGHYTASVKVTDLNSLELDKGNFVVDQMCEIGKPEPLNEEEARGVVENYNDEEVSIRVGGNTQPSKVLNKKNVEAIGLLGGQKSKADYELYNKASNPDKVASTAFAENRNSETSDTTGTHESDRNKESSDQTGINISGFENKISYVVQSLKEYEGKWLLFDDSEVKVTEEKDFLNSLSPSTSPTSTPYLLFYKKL
# How it was run: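 USP1/UAF1 complex at 1 nM preincubated 15 min at room temperature with compound, then Ub-Rho substrate added at 150 nM final. Fluorescence (480/540 nm) read kinetically in 50 mM HEPES pH 7.8, 0.5 mM EDTA, 1 mM TCEP, 0.1 mg/ml BSA, 0.01% Tween-20.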
# [16] = Primary qHTS for small molecule stabilizers of the endoplasmic reticulum resident proteome: Secreted ER Calcium Modulated Protein (SERCaMP) assay (AID 1508630); conditions: SH-SY5Y GLuc-SERCaMP (Gaussia luciferase released on ER calcium loss) secretion, thapsigargin, luminescence; series mostly up to 38.4 µM; further: on the % scale 0 is the no-effect control and ±100 the full control effect
# How it was run: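 GLuc-SERCaMP-expressing SH-SY5Y cells, pretreated 16 h with compound, are challenged with thapsigargin to empty ER calcium stores; after 4 h, coelenterazine is added directly to the medium and luminescence is imaged.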
# [17] = biological target: Dual specificity protein kinase CLK4 (Homo sapiens) (UniProt Q9HAZ1); assay: qHTS Assay for Inhibitors of CDC-like Kinase 4 (ADP-FP Assay) (AID 1795); conditions: Transcreener ADP fluorescence polarization; series mostly up to 50 µM; further: nearly all actives have a fitted effect of over 60% in size; further: potency means the concentration at half of the fitted maximal effect
# Sequence of Dual specificity protein kinase CLK4 (Homo sapiens) (Q9HAZ1 whole entry, looked up): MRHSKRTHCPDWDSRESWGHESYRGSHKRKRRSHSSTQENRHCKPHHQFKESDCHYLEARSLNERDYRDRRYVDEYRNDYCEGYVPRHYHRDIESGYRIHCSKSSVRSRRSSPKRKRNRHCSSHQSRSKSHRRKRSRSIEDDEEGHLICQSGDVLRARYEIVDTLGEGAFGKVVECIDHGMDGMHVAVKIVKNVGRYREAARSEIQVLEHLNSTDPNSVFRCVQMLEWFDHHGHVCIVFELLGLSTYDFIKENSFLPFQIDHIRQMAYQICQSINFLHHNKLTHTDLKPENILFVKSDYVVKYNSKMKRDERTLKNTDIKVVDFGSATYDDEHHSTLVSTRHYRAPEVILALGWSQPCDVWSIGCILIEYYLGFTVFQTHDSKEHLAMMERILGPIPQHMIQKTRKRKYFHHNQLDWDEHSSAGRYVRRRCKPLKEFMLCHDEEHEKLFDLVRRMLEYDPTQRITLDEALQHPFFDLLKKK
# How it was run: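 Recombinant Clk4 (6.25 nM) phosphorylated 100 uM RS repeat peptide with 1 uM ATP in 25 mM Tris pH 7.5, 10 mM MgCl2, 0.5 mM EGTA, 2.5 mM DTT, 0.01% Triton X-100 for 1 h. ADP was detected by Transcreener ADP2 competitive fluorescence polarization after 30 min at room temperature.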
# [18] = qHTS Assay for Identification of Small Molecule Agonists for Hypoxia Response Element Signaling Pathway (AID 914; active means well fitted activation curve with a large enough effect in the signal ratio, with a control signal flat, not every such curve was filed as active; the % refers to the signal ratio; further: potency means the concentration at half of the fitted maximal effect; on activation: % of control where 0% means no effect); conditions: ME-180 (cervical carcinoma) HRE-bla reporter, beta-lactamase ratio, CoCl2, 17 h; activation: stronger effect = higher value
# How it was run: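 A beta-lactamase reporter under hypoxia response element control in ME-180 cells served as the system. Compound titrations plus EC50 CoCl2 ran 17 h at 37 degrees Celsius; AC50 values were fitted from %Activity.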
# [19] = biological target: Cytochrome P450 2C9 (Homo sapiens) (UniProt P11712); assay: qHTS Assay for Inhibitors and Substrates of Cytochrome P450 2C9 (AID 883); conditions: recombinant CYP2C9, luciferin-H luminescence, 60 min; series mostly up to 57.1 µM; further: on the % scale 0 is the no-effect control and ±100 the full control effect; nearly all actives have a fitted effect of over 60% in size
# Sequence of Cytochrome P450 2C9 (Homo sapiens) (P11712 whole entry, looked up): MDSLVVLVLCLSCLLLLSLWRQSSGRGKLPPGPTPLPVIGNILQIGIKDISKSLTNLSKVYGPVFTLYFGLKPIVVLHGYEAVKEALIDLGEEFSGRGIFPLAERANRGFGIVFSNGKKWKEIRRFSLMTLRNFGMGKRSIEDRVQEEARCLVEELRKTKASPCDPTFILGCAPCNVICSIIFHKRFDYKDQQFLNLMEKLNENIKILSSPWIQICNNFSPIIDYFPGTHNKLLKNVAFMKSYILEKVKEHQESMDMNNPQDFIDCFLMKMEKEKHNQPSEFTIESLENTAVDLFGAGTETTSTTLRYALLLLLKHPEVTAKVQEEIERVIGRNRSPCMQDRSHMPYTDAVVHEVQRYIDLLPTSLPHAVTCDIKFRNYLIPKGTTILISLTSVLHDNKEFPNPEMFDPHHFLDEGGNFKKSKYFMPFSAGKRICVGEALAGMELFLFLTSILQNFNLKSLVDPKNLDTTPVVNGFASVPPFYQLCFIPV
# How it was run: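 Human CYP2C9 (10nM) hydroxylated Luciferin-H (100uM, at its KM) to luciferin in 25mM KPO4. Compound was preincubated 10 min at 37C, then NADPH regeneration started a 60 min reaction at 37C. Luminescence was read after detection reagent, normalized to 57uM sulphaphenazole.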
# [20] = measured here: cell count channel max response
# [21] = measured here: lipid channel max response
smiles,measurement,setting,value
COc1ccccc1-c1nccc(-n2ccnc2)n1,Potency,[1],> 11.4 µM (inactive)
same,"activity change, negative = inhibition",[2],10.1% (inactive)
same,Potency,[3],0.158 µM (active)
same,"activity change, negative = inhibition",[4],-2.21% (inactive)
same,"activity, negative = inhibition",[5],11.9% (inactive)
same,Potency,[6],> 46 µM (inactive)
same,Potency,[7],> 46 µM (inactive)
same,outcome,[8],inactive
same,Potency,[9],inactive
same,Potency,[10],1.58 µM (active)
same,Potency,[11],inactive
same,outcome,[12],inactive
same,outcome,[13],inactive
same,"activity change, negative = inhibition",[14],10.5% (inactive)
same,max response,[14]; [20],15.1%
same,max response,[14]; [21],27.4%
same,Potency,[15],inactive
same,Potency,[16],inactive
CNc1ncnc2ccc(-c3ccccc3C)cc12,Potency,[1],> 11.4 µM (inactive)
same,"activity change, negative = inhibition",[2],-4.22% (inactive)
same,"activity change, negative = inhibition",[4],3.06% (inactive)
same,"activity, negative = inhibition",[5],-3.66% (inactive)
same,Potency,[6],> 46 µM (inactive)
same,outcome,[8],inactive
same,"activity change, negative = inhibition",[14],-7.2% (inactive)
same,max response,[14]; [20],-12.3%
same,max response,[14]; [21],-15.2%
same,Potency,[17],8.91 µM (active)
same,Potency,[15],inactive
same,Potency,[16],inactive
FC(F)(F)c1ccccc1-c1cc(N2CCNCC2)ncn1,Potency,[1],> 11.4 µM (inactive)
same,"activity change, negative = inhibition",[2],10.3% (inactive)
same,Potency,[3],5.01 µM (active)
same,"activity change, negative = inhibition",[4],5.38% (inactive)
same,"activity, negative = inhibition",[5],3.09% (inactive)
same,Potency,[6],> 46 µM (inactive)
same,Potency,[7],> 46 µM (inactive)
same,outcome,[8],inactive
same,Potency,[9],inactive
same,outcome,[12],inactive
same,"activity change, negative = inhibition",[14],9.89% (inactive)
same,max response,[14]; [20],13.9%
same,max response,[14]; [21],24.8%
same,Potency,[15],inactive
same,Potency,[16],inactive
CN1CCN(c2ncc3nc(-c4cccs4)c(=O)n(CCC#N)c3n2)CC1,Potency,[1],> 11.4 µM (inactive)
same,Potency,[3],15.8 µM (active)
same,Potency,[6],> 9.22 µM (inactive)
same,Potency,[7],> 46 µM (inactive)
same,outcome,[8],inactive
same,Potency,[9],inactive
same,Potency,[11],inactive
same,Potency,[18],3.16 µM (active)
same,"activity change, negative = inhibition",[14],0.733% (inactive)
same,max response,[14]; [20],11.3%
same,max response,[14]; [21],9.27%
same,Potency,[17],inactive
same,Potency,[15],inactive
same,Potency,[16],inactive
CN(C)C(=O)c1ccc(-c2ccc3ncnc(N4CCC(C(=O)O)CC4)c3c2)cc1,Potency,[1],> 11.4 µM (inactive)
same,"activity change, negative = inhibition",[2],0.539% (inactive)
same,"activity change, negative = inhibition",[4],7.54% (inactive)
same,"activity, negative = inhibition",[5],-4.54% (inactive)
same,Potency,[6],> 46 µM (inactive)
same,Potency,[7],> 46 µM (inactive)
same,outcome,[8],inactive
same,Potency,[9],inactive
same,"activity change, negative = inhibition",[19],37.2% [at 2.29 µM] (inactive)
same,activation,[18],-0.026% (inactive)
same,"activity change, negative = inhibition",[14],3.56% (inactive)
same,max response,[14]; [20],20.3%
same,max response,[14]; [21],23.2%
same,Potency,[17],inactive
same,Potency,[15],inactive
same,Potency,[16],inactive
CC(=O)NCCNc1nc(-c2ccccc2C(F)(F)F)nc2ccccc12,Potency,[1],> 11.4 µM (inactive)
same,"activity change, negative = inhibition",[2],3.94% (inactive)
same,Potency,[3],15.8 µM (active)
same,"activity change, negative = inhibition",[4],4.42% (inactive)
same,"activity, negative = inhibition",[5],-7.86% (inactive)
same,Potency,[6],> 46 µM (inactive)
same,Potency,[7],> 46 µM (inactive)
same,outcome,[8],inactive
same,Potency,[9],inactive
same,Potency,[11],inactive
same,outcome,[12],inactive
same,"activity change, negative = inhibition",[14],9.13% (inactive)
same,max response,[14]; [20],11.9%
same,max response,[14]; [21],23%
same,Potency,[15],inactive
same,Potency,[16],inactive
